Results taken from PubChem BioAssay (NCI).
The panel holds about 83,000 compounds, 20% with a hit somewhere; the sample as a whole holds those more often.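 Percent growth is the endpoint: 0 to 100 indicates growth inhibition (40 means 60% inhibition), 0 means no net growth, and negative values indicate cell death.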 A number with no mark means an inactive call. Calls of active or inactive are those of the source.

tested on: HCC-2998 colon; assay: NCI-60 one-dose screen, 48 h (100 = growth as untreated, 0 = no growth, -100 = all killed); conditions: 10 µM
Experimental: Growth inhibition of the HCC-2998 human tumor cell line is measured as a screen for anti-cancer activity. Cells are grown in 96 well plates and exposed to the test compound for 48 hours. Compounds are tested at a single concentration, which is 10^-5 M for most compounds. The reported endpoint is percent growth (GI% or GIPRCNT), where numbers from 0 - 100% represent growth inhibition, and numbers from -100% - 0 represent cell death. For example, a value of 40 represents 60% growth inhibition. A value of 0 means no net growth occurred over the course of the experiment. A value of -40 indicates 40% of cells at the beginning of the experiment died by the end of the experiment. A value of -100 means all cells are dead at the end of the experiment.
NCI-60 Human Tumor Cell Lines Screen was performed using the standard one-dose NCI protocol, which is described in more detail at https://dtp.cancer.gov/discovery_development/nci-60/default.htm.
Compounds with GIPRCNT values below 10 were considered active. Activity score was based on GIPRCNT using the following formula: […]
Score is 0 for GIPRCNT values of 100 or above, 50 for GIPRCNT values of 0, and 100 for GIPRCNT values of -100.

Question: For `CCN(CC)CCOc1cccc2c1C(=O)c1ccccc1C2=O`, which growth is on record?
Answer: 102%

Question: Which growth does the source give for `CN1CCN(CCC(=O)Nc2cccc(-n3cc(-c4ccncc4)c(-c4ccc(Cl)c(O)c4)n3)c2)CC1` here?
Answer: 82.2%

Question: `CN(C)CCOc1ccc(-c2nc3sccn3c2-c2ccnc(S(C)(=O)=O)n2)cc1` was tested. Which growth did it give?
Answer: 111%

Question: Which growth does the source give for `CC[C@@H](C(=O)[C@H](C)[C@H](O)[C@@H](C)[C@H]1O[C@H]([C@@H](CC)C(=O)O)CC[C@H]1C)C1O[C@]2(C=C[C@@H](O)[C@]3(CC[C@@](C)([C@H]4CC[C@](O)(CC)[C@H](C)O4)O3)O2)[C@H](C)C[C@@H]1C` (stereo not given in full) here?
Answer: 8.29% (active)

Question: For `COc1cc(-c2nn(-c3cccc(NC(=O)CN4CCOCC4)c3)cc2-c2cccnc2)ccc1Cl`, which growth is on record?
Answer: 112%

Question: With `CCOC(=O)Cn1c(=O)c2sc3ncccc3c2n2nnc(-c3ccccc3)c12` as the compound, how does the growth read?
Answer: 114%

Question: How did the growth turn out when `NS(=O)(=O)c1ccc(N2N=C(c3ccccc3)CCC2=O)cc1` was run?
Answer: 97%

Question: Which growth does the source give for `CN(C)CCCOc1ccc(OCCCN(C)C)c2c1C(=O)c1ccccc1C2=O` here?
Answer: 16.7%

Question: How did the growth turn out when `CCOS(=O)(=O)c1c(C(C)C)cc(C(C)C)cc1C(C)C` was run?
Answer: 99.1%

Question: With `Cc1ccc(-c2c3c(N)nc(-c4cccnc4)nc3nc3c2c(C)nn3-c2ccccc2)cc1` as the compound, how does the growth read?
Answer: 103%

Question: `COc1cc(Cc2cc(-c3ccccc3)n[nH]c2=O)cc(OC)c1OC` was tested. Which growth did it give?
Answer: 79.1%

Question: With `COc1ccc(NC(=O)C2CC3C=CC2C3)c([N+](=O)[O-])c1` (stereo not given) as the compound, how does the growth read?
Answer: 103%

Question: For `COc1ccc2cc(-c3nc4ccccc4s3)c(Cl)nc2c1OC`, which growth is on record?
Answer: 105%

Question: For `Cc1c2c[n+](C(C)C)ccc2c(C)c2c1[nH]c1ccccc12`, which growth is on record?
Answer: 18.8%

Question: With `Cc1cc(CCNC=O)c(C)c2c1sc1ccccc12` as the compound, how does the growth read?
Answer: 104%

Question: How did the growth turn out when `CN(C)CCCOc1ccc(NC2=C(Cl)C(=O)C(Nc3ccc(OCCCN(C)C)cc3)=C(Cl)C2=O)cc1` was run?
Answer: -90.6% (active)

Question: How did the growth turn out when `COc1cc(-c2nn(-c3cccc(NC(=O)CCNc4ccc(N5CCOCC5)cc4)c3)cc2-c2ccncc2)ccc1Cl` was run?
Answer: 43.3%

Question: Which growth does the source give for `COc1ccc(/C=C2/SC(=S)NC2=O)c(OC)c1OC` here?
Answer: 82.3%

Question: How did the growth turn out when `COc1cc(C2C(C#N)=C(N)Oc3cc(O)ccc32)cc(OC)c1OC` (stereo not given) was run?
Answer: 27.6%

Question: For `Cc1c(Cl)cccc1NC(=O)CCCl`, which growth is on record?
Answer: 99.1%

Question: For `COc1ccc(C(=O)N/N=C/c2cc(C(F)(F)F)ccc2Cl)cc1`, which growth is on record?
Answer: 95.7%

Question: How did the growth turn out when `O=C(CN1CCN(C(=O)c2ccccc2)CC1)Nc1ccccc1SCc1ccccc1` was run?
Answer: 93.6%

Question: For `OC[C@H]1OC([S-])[C@H](O)[C@@H](O)[C@@H]1O.[Au+]` (stereo not given in full), which growth is on record?
Answer: 112%

Question: Which growth does the source give for `CNS(=O)(=O)Oc1ccc(-c2sc3cc(OS(=O)(=O)NC)ccc3c2C(=O)c2ccc(OCCN3CCCCC3)cc2)cc1` here?
Answer: 93.8%

Question: With `Cc1ccc(NC(=S)NNC(=S)Nc2ccc(C)cc2)cc1` as the compound, how does the growth read?
Answer: 68.9%

Question: With `N#Cc1c(-c2ccc(Cl)cc2)csc1NC(=O)Nc1ccc(Cl)c(C(F)(F)F)c1` as the compound, how does the growth read?
Answer: 19.8%

Question: Which growth does the source give for `COc1ccc(C(=O)N2C=Cc3ccccc3C2C#N)cc1` (stereo not given) here?
Answer: 103%

Question: How did the growth turn out when `Nc1ccn(Cc2nnc(CCC(=O)c3nc4ccccc4[nH]3)o2)c(=O)n1` was run?
Answer: 79.8%

Question: With `CN(C)c1ccc(/C=N/NC(=O)c2cccc3ccccc23)c(Cl)c1` as the compound, how does the growth read?
Answer: 61.2%

Question: Which growth does the source give for `Cc1c(Cl)cccc1NC(=O)CN1CCOCC1` here?
Answer: 103%

Question: `COc1ccccc1-n1c(-c2sc(NC(C)=O)nc2C)n[nH]c1=S` was tested. Which growth did it give?
Answer: 108%

Question: `Cc1nn(-c2ccc(-c3ccc(OC(F)(F)F)cc3)cc2)c2nc(Cc3ccccc3)nc(N)c12` was tested. Which growth did it give?
Answer: 77.2%

Question: `CCN1CC(CCN2CCOCC2)C(C(c2ccccc2)c2ccccc2)C1=O` (stereo not given) was tested. Which growth did it give?
Answer: 105%

Question: With `COc1cc(-c2nn(-c3cccc(NC(=O)CCN4CCN(Cc5ccccc5)CC4)c3)cc2-c2ccncc2)ccc1Cl` as the compound, how does the growth read?
Answer: -12.8% (active)

Question: `COc1ccc(-c2nn(-c3cccc(Cl)c3)cc2-c2cc(-c3ccccc3)nc(N)n2)cc1` was tested. Which growth did it give?
Answer: 21.9%

Question: Which growth does the source give for `c1ccc(CCCCc2ccc3ccccc3n2)cc1` here?
Answer: 92.9%

Question: For `COc1ccc2c(c1)OC(N)=C(C#N)C2c1cc(OC)c(OC)c(OC)c1` (stereo not given), which growth is on record?
Answer: 15%

Question: For `COc1cc(/C=C2\CCCC3=C2N=C2SC(C)=CN2C3c2cc(OC)c(OC)c(OC)c2)cc(OC)c1OC` (stereo not given), which growth is on record?
Answer: -88% (active)

Question: Which growth does the source give for `COc1cccc(C2C(C#N)=C(N)Oc3cc(N)ccc32)c1` (stereo not given) here?
Answer: 39.1%

Question: Which growth does the source give for `Cc1cc(SCc2ccccc2)nc(N)n1` here?
Answer: 108%
